# Screens (PubChem BioAssay)
# Only some compounds are listed: those with a hit (about 4.5% of all), similar ones and a draw of the others.
# SKKanGAS inh: S. pyogenes SKKanGAS growth inhibitors in kanamycin, primary screen, streptokinase expression inhibitor project, SKKanGAS strain, BacTiter-Glo luminescence | inhibition, % at 7.5 µM | 300,000 tested, 1.3% active | AID 1662, 2009 | 6 h;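 active = mean replicate score, as percent of positive control median, at least 50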;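 note: strain carries kanamycin resistance gene driven by streptokinase promoter and grows in 40 µg/ml kanamycin; loss of luminescence reflects streptokinase promoter inhibition or plain growth inhibition; 0% = median of DMSO wells and 100% = positive control at its reference dose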
# PfHsp90 yeast 2: growth inhibition of PfHsp90-expressing yeast, primary screen, antimalarial PfHsp90 inhibitor project, S. cerevisiae, BacTiter-Glo luminescence, single point, set 2; BacTiter-Glo ATP, 48 h; yeast lacking PDR1 and PDR3 efflux regulators; inhibition, % at 9.4 µM; 310,000 tested, 0.32% active; AID 504621, 2011;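 active = every replicate shows inhibition above about 80%, whatever the replicate mean, limit read from the data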;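 note: 0% = DMSO neutral controls and 100% = 20 µM radicicol positive controls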
# NALP3 yeast inh: NALP3 inflammasome inhibitors in reconstituted yeast, primary screen, luminescence, uHTS | Yeast reconstituted NLRP3/ASC/caspase-1, beta-gal luminescence, 24 h | inhibition, % at 10 µM | 330,000 tested, 0.39% active | AID 2825, 2010;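 active = inhibition of 50% or more; inactive = inhibition below 50%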;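 note: plate controls were induced DMSO wells for no effect and uninduced yeast grown without galactose for full effect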
# tim23-1 inh: growth inhibitors of tim23-1 mutant yeast, primary screen, luminescence, uHTS. inhibition, % at 20 µM. S. cerevisiae tim23-1 growth, BacTiter-Glo luminescence, 24 h. 330,000 tested, 1.3% active. AID 463212, 2010;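 active = growth inhibition of the mutant yeast at or above 50%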;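 note: temperature-sensitive mutant grown at 25 °C; plate controls were DMSO-treated mutant yeast for no effect and medium wells lacking yeast for full effect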
# TIM10 inh: growth inhibitors of isogenic TIM10 control yeast, primary screen, counter-screen for tim10-1 yeast inhibitor project, luminescence, uHTS; S. cerevisiae TIM10 strain growth, BacTiter-Glo luminescence, 24 h; inhibition, % at 10 µM; 330,000 tested, 1.4% active; AID 463195, 2010;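 active = inhibition of 40% or more at the single tested concentration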;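 note: wild-type TIM10 isogenic control strain grown at permissive 25 °C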
# tim10-1 inh: growth inhibitors of tim10-1 mutant yeast, primary screen, luminescence, uHTS; S. cerevisiae tim10-1 ts strain growth, BacTiter-Glo, 24 h; inhibition, % at 20 µM; 330,000 tested, 2.2% active; AID 463190, 2010;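 active = inhibition of at least 40%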;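 note: mutant grown at 25 °C; 0% = DMSO wells with yeast and 100% = wells holding no yeast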
# tim10-1 conf: growth inhibitors of tim10-1 mutant yeast, confirmation, single concentration, luminescence, S. cerevisiae; shares compounds with tim10-1 inh; S. cerevisiae tim10-1 ts strain growth, BacTiter-Glo, 24 h; inhibition, % at 20 µM; 7,400 tested, 56% active; AID 463213, 2010;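 active = inhibition of yeast growth at or above a set limit in either of two repeat tests at 20 µM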;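 note: tim10-1 mutant grown at permissive 25 °C to find synthetic lethal compounds; 0% = DMSO yeast wells and 100% = medium wells without yeast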
# * = called active by the depositor; / = no result shown.
SMILES,SKKanGAS inh,PfHsp90 yeast 2,NALP3 yeast inh,tim23-1 inh,TIM10 inh,tim10-1 inh,tim10-1 conf
Cc1ccc(N2C(=O)C3C4C=CC(CNC(=S)Nc5cccc(Cl)c5)(O4)C3C2=O)cc1 (centres undefined),6.0,104.9*,13.7,30.1,35.9,43.6*,49.5*
CC(C)NS(=O)(=O)c1ccc(Oc2ncc(C(F)(F)F)cc2Cl)cc1,-0.2,-70.6,8.5,19.7,8.2,48.8*,25.6
CC(=O)NN1C(=O)c2ccccc2NC1c1ccc([N+](=O)[O-])o1 (centres undefined),-20.9,-6.6,23.1,12.9,9.5,2.4,/
Cn1cncc1C#Cc1ccc2c(=O)c3ccccc3oc2c1,/,-15.8,35.6,-7.4,13.7,11.6,/
O=C(NNC(=S)Nc1ccc(Cl)cc1)c1ccccc1OC(F)F,-11.4,-16.4,14.4,42.0,32.1,42.5*,39.3*
O=C(CCN1CCc2ccccc2CC1)c1ccc2c(c1)OCCO2,1.1,-14.8,-7.6,13.8,24.3,78.7*,22.2
CCN(c1ccc(OC)cc1)S(=O)(=O)c1csc(C(=O)N2CCCC2)c1,-11.2,6.9,13.1,16.7,-24.0,24.1,/
O=C(NNC(=S)Nc1ccc(Br)cc1)c1ccccc1Br,6.9,-22.5,28.6,33.2,35.7,46.0*,28.1
N#Cc1c(-c2ccc(F)cc2)cc(-c2cccnc2)nc1N,-3.6,3.6,2.4,-17.0,-20.6,15.1,/
CCOC(=O)C1CCN(C2CC(=O)N(c3cccc(Cl)c3)C2=O)CC1 (centres undefined),0.0,-87.9,8.9,23.0,9.5,41.5*,37.5*
COc1cc(Cl)cc2c1Sc1ccccc1/C2=C/CCN(C)C,7.7,22.1,9.4,-67.8,35.4,41.7*,29.1
CC(OC(=O)c1ccccc1)C(=O)NCc1ccco1 (centres undefined),/,-3.0,1.2,-0.8,-7.2,-4.4,/
CCOC(=O)c1csc(N/N=C2\CCCc3ccccc32)n1,49.9*,-15.4,-19.7,41.5,25.7,48.4*,20.6
S=C(NC1CCCCC1)N(CCc1nc2ccccc2[nH]1)C1CCCC1,4.2,-6.7,23.4,32.3,37.1,49.8*,28.9
C/C(=N\NC(=S)NC(C)C)c1ccc(Cl)c([N+](=O)[O-])c1,6.2,-16.7,3.9,15.7,-7.6,3.1,/
CC(C)(C)c1ccc(C(=O)c2cn[nH]c2-c2ccccc2O)cc1,-3.4,-1.8,35.2,49.7,24.2,44.8*,35.0*
Cc1cccc(CC(=O)NCCN2CCCCC2)c1,-0.5,3.0,17.1,1.8,14.0,-11.4,/
CC(CCC(=O)O)C1CCC2C3CCC4C[C@H](O)CCC4(C)C3CC(=O)C12C (some centres undefined),8.3,-6.7,14.8,18.6,3.7,19.2,/
Cc1ccc2nc(N3C(=O)C(O)=C(C(=O)c4ccco4)C3c3ccc(O)cc3)sc2c1 (centres undefined),12.5,-14.1,4.0,13.4,1.2,23.8,/
O=C(Nc1c2c(nn1-c1ccccc1)CS(=O)(=O)C2)c1ccc2c(c1)OCO2,1.7,13.9,20.1,10.6,-3.2,-0.7,/
Cc1c(C)c2ccc(Oc3ccc([N+](=O)[O-])cc3C(F)(F)F)c(C)c2oc1=O,6.1,4.7,3.2,21.9,18.8,40.3*,22.9
Cc1ccc(S(=O)(=O)N2CCCCC2)cc1NC(=O)c1cc(=O)[nH]c2ccccc12,/,0.2,7.4,0.2,-7.4,-0.3,/
COc1cc(C)c(Br)cc1S(=O)(=O)NCc1cccs1,-1.7,-26.9,-6.3,40.1,32.3,40.4*,32.0*
O=C(COC(=O)/C=C/c1ccccc1[N+](=O)[O-])NCc1ccco1,/,/,5.6,0.6,-8.8,6.2,/
CCC(=O)Nc1ccc(N2CCCCC2)cc1,3.1,-4.6,6.7,19.6,10.4,5.8,/
SMILES,SKKanGAS inh,PfHsp90 yeast 2,NALP3 yeast inh,tim23-1 inh,TIM10 inh,tim10-1 inh,tim10-1 conf
CC(=O)N1CCc2cc(S(=O)(=O)CCC(=O)NCCc3ccc(Cl)cc3)ccc21,3.4,-23.5,15.9,4.9,-6.7,17.8,/
CCN1C(=O)CC(NC2CCN(C(=O)c3ccc(F)cc3)CC2)C1=O (centres undefined),3.1,-0.2,-1.1,14.4,2.7,10.8,/
CC(C(=O)Nc1ccccc1)N1CCN(C(=O)c2ccco2)CC1 (centres undefined),/,5.1,10.8,-4.8,-3.5,-9.5,/
O=C(CNC(=O)c1cccs1)OCC(=O)c1ccc2ccccc2c1,2.4,-27.7,-1.5,24.8,37.5,40.5*,15.0
CC(C)CN1C(=O)C(=O)N(CC(=O)N(C)CC(=O)Nc2ccc(F)cc2)C1=O,/,25.4,6.2,-19.5,4.8,-15.6,/
CCN(Cc1ccncc1)Cc1c(O)ccc2cc(Br)ccc12,9.3,/,28.8,29.8,29.9,46.3*,21.9
CSc1nc(N)nc(-c2cccs2)c1C#N,1.1,-27.6,-10.6,48.8,13.1,47.5*,36.0*
COc1ccc2c(c1)C(=O)N1[C@H]3c4cc(Cl)ccc4OC[C@@H]3[C@H](c3ccccc3)[C@]1(C)C(=O)N2,/,-39.7,-19.2,39.3,14.2,29.5,/
Cc1cc(C)c(C(=O)/C=C/c2cccs2)c(=O)[nH]1,-5.8,-17.9,-1.4,13.9,-3.6,13.5,/
CC(C)C(=O)N1N=C(c2ccc(NS(C)(=O)=O)cc2)CC1c1cccs1 (centres undefined),-4.4,2.1,-5.6,13.0,-1.2,23.6,/
O/N=C(\c1ccc(Cl)cc1Cl)c1ncc(C(F)(F)F)cc1Cl,51.2*,5.1,-17.8,26.6,39.0,40.0,50.0*
N/C(Cn1cncn1)=N\OC(=O)c1ccc(Cl)cc1Cl,-4.6,-6.1,-6.2,23.0,6.9,17.1,/
CSc1ncccc1C(=O)N1CCN(S(=O)(=O)c2ccccc2)CC1,1.0,-16.5,0.7,11.3,8.0,4.8,/
Fc1ccc(-c2cc3nc(-c4ccccc4)cc(N4CCOCC4)n3n2)cc1,3.4,-18.9,27.7,-7.3,-0.4,2.1,/
CCOc1ccccc1C1N=C(c2ccc(OC)cc2)CC(c2ccccc2O)N1 (centres undefined),-2.5,-7.6,32.9,41.7,18.2,44.3*,17.5
Cc1nc2cc(-c3sccc3-n3cccc3)nn2c(C)c1C,7.8,-21.1,13.9,40.9,19.8,46.0*,34.1*
Cc1ccc(S(=O)(=O)/N=C2/NC(=O)/C(=C\c3cc(Br)cc(Br)c3O)S2)cc1,/,7.7,11.2,36.5,38.4,41.8*,37.0*
COc1cccc(CNC(=O)CCC2CCCN(C(=O)CCn3cncn3)C2)c1 (centres undefined),3.3,/,-3.6,16.4,13.5,4.9,/
